Screens (PubChem BioAssay)
Sampled rows, rich in hits. Any-hit rate of the full collection: about 4.8%.
DAX1 inh-1 – inhibits human nuclear receptor DAX1; P51843; HEK293 Gal4-DAX1 luciferase reporter, luminescence; inhibition, % at 6.75 µM; 340,000 compounds, 0.99% hits; AID 504766;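 active = inhibition above the mean over all tested compounds plus 3 SD, cut at about 4.2% in these data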;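 note: 0% = DAX1-transfected cells with DMSO and 100% = empty-vector control cells with DMSO; inhibition shows as a rise in luminescence from relieved DAX1 repression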
Target sequence (P51843 207-470 limits assumed): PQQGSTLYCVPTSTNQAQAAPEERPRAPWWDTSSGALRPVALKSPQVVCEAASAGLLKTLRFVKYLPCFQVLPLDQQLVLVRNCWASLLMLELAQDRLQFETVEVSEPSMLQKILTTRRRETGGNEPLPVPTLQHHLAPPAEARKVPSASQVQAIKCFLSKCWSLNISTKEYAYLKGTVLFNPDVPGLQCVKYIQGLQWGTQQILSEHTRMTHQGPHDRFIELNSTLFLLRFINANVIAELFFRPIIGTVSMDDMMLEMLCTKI
hgDAF-12 ag – hgDAF-12 agonism, primary luciferase screen | HEK293 GAL4-hgDAF12 UAS-luciferase reporter, agonist luminescence; normalized to butyrate control | activation, % at 6.8 µM | 370,000 compounds, 1.8% hits | AID 687014;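 active = activation above a cutoff set at the mean of all screened compounds plus 3 SD, cut at about 10% in these data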;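 note: 0% = DMSO wells and 100% = sodium butyrate wells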
SMARCA2 activ – SMARCA2 function activation, primary screen; AID 652017; activation, % at 9.1 µM; MG213 cells, MMTV-luciferase reporter, dexamethasone, overnight; 370,000 compounds, 1% hits; in the data active = activation above about 7.8%;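 note: 0% = vehicle wells and 100% = reference activator wells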
DAX1 inh-2 – blocks DAX1 repression of SF-1 activated StAR promoter | HEK293T StAR-luciferase reporter, SF-1/DAX-1 repression relief | inhibition, % at 6.8 µM | 370,000 compounds, 1.1% hits | AID 652010;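 active = inhibition above the mean over all tested compounds plus 3 SD, cut at about 3.6% in these data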;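 note: 0% = DAX-1 cells with DMSO and 100% = cells lacking DAX-1 with DMSO; higher inhibition means more luminescence from relief of DAX-1 repression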
hcDAF-12 act – activates DAF-12 receptor from parasite H. contortus; activation, % at 6.8 µM; 370,000 compounds, 1.4% hits; AID 652067; HEK293 hcDAF-12 lit1-tk-luc reporter, luminescence; 0% DMSO, 100% Δ7-dafachronic acid;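 active = activation above the mean of all tested compounds plus 3 SD, cut at about 5.5% in these data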;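 note: 100% = response to 3 µM Δ7-dafachronic acid high control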
ssDAF-12 act – activates DAF-12 receptor from parasite S. stercoralis; HEK293 ssDAF-12/GRIP1 lit1-tk-luc reporter, luminescence; % of 3 µM dafachronic acid response; activation, % at 6.8 µM; 370,000 compounds, 1% hits;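 active = activation above the mean over all tested compounds plus 3 SD, cut at about 0.9% in these data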;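 note: 0% = DMSO-only wells and 100% = 3 µM delta7-dafachronic acid wells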
SMARCA2 conf – SMARCA2 activation, confirmation screen. shares compounds with SMARCA2 activ. MG213 cells, MMTV-luciferase with dexamethasone, luminescence, overnight; MG213 cells expressing E1A, Rb sequestered; DMSO wells 0%, reference activator 100%. activation, % at 9.1 µM. 3,500 compounds, 30% hits. AID 652260;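 active = activation above its plate's cutoff, the mean activation of tested wells plus 3 SD, cut at about 7.9% in these data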
VP16 Luc act – activates GAL4-VP16 luciferase, flagging SMARCA2 activator hits | shares compounds with SMARCA2 activ | HEK293 GAL4-VP16 pG5luc reporter, luciferase luminescence; scaled: DMSO wells 0%, SAHA wells 100% | activation, % at 9.1 µM | 3,500 compounds, 41% hits | AID 686939;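 active = activation above the solvent-only control well mean plus 3 SD, averaged across control plates, cut at about 5.2% in these data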
Active calls of the source: *; / = not tested or not shown.

SMILES	DAX1 inh-1	hgDAF-12 ag	SMARCA2 activ	DAX1 inh-2	hcDAF-12 act	ssDAF-12 act	SMARCA2 conf	VP16 Luc act
COCC1CCCCN1Cc1cn[nH]c1-c1ccc2cc(OC)ccc2c1 (configuration not stated)	0.5	-2.1	10.5*	0.6	-1.2	-1.1	2.9	3.5
COc1ccc(N2CC(=O)N(c3ccccc3)C2=S)cc1	0.0	12.3*	11.2*	1.8	4.3	-0.3	8.7*	1.3
C#CC(C)(C)NC(=S)NC1CC2C=CC1C2 (configuration not stated)	0.7	-2.0	4.9	0.3	-1.8	-1.3	/	/
COc1ccc2nc3cc(Cl)ccc3c(Nc3ccc(O)c(CN4CCN(C)CC4)c3)c2c1	4.3*	5.1	20.1*	1.8	1.1	-1.0	90.8*	2.0
CCN=C1S/C(=C\c2cn(CC(=O)NCc3ccco3)c3ccccc23)C(=O)N1CC	-1.6	-2.3	8.1*	-0.7	-4.1	-2.1	9.9*	4.3
CC(=O)N=C(N)Sc1nc2ccccc2[nH]1	0.6	10.9*	9.7*	3.4	5.9*	0.4	5.6	9.2*
O=C(NC1CC1)C1CCN(c2ncccn2)CC1	3.4	-1.1	9.2*	0.1	-1.5	-0.8	-1.3	0.2
CCN(CC)S(=O)(=O)c1ccc(NC(=O)c2ccccn2)cc1	1.0	6.3	9.8*	1.9	0.8	-1.2	5.7	8.5*
Cc1cc(NC(=O)c2ccc(Br)cc2)nc(C)n1	-1.1	0.3	-2.4	0.2	-0.4	-1.1	/	/
CCOc1cccc(C(=O)Nc2ccc(N3CCCC3)cc2)c1	-0.7	2.9	1.1	0.1	4.1	-1.4	/	/
CN(C)CCNc1ccc(CO)c2oc3ccc(O)cc3c(=O)c12	-1.6	-5.5	10.8*	-4.4	-0.9	-1.4	12.8*	4.2
O=C(NCCN1CCCCCC1)c1ccc(N2CCCC2=O)cc1	-1.0	1.8	0.0	-0.1	2.1	-0.3	/	/
CCOC(=O)NC(=O)/C(C#N)=C\Nc1ccc(Cl)cc1Cl	-0.3	4.9	9.0*	1.1	1.6	-0.1	1.0	7.9*
Cc1ccc(N(C(=O)c2csnn2)C(C(=O)NC2CCCC2)c2cccnc2)cc1 (configuration not stated)	-0.8	-1.3	7.6	0.4	0.6	-0.8	/	/
O=C(N=C1SC2CS(=O)(=O)CC2N1CCc1ccccc1)C1CCCCC1 (configuration not stated)	0.2	-1.4	-1.8	-0.2	1.6	-0.8	/	/
COc1cc(OC)cc(C(=O)O/N=C(\N)c2cccc(C)c2)c1	0.6	0.8	-1.8	0.4	-1.2	-0.5	/	/
Cc1nc2c3cc(F)ccc3n(Cc3ccccc3)c2s1	-0.7	-0.9	1.1	-0.9	-1.8	-1.5	/	/
COCCN1CCN(C(=O)c2cc(COc3ccc(Cl)cc3OC)on2)CC1	1.2	6.1	8.3*	4.3*	4.2	-0.3	13.6*	9.7*
O=C(COc1ccc(-n2cnnn2)cc1)Nc1cccc(Cl)c1Cl	-1.3	-0.4	8.1*	0.1	-1.2	-0.9	1.0	1.2
Cn1c(C(=O)OCC(=O)NCc2ccco2)cc2sccc21	0.5	1.5	14.3*	-0.6	-2.4	-1.6	1.3	1.8
CCCc1ncc(C[n+]2ccccc2C)c(N)n1	0.1	-1.6	9.1*	0.2	-1.0	-1.3	-0.8	0.6
COc1ccccc1NS(=O)(=O)c1ccc2oc(N)nc2c1	0.7	0.0	10.6*	0.5	-2.2	-1.0	-0.4	2.5
Cc1nn(-c2ccccc2)c(C)c1C(=O)NCCc1ccc(Cl)cc1	0.1	5.3	0.8	-0.8	-2.7	-1.4	/	/
O=C(Nc1ccc2ccccc2c1)c1cccc2ccccc12	-0.3	7.7	2.0	2.2	-0.5	-0.4	/	/
O=C(Cc1cccs1)N/N=C\c1ccccc1	/	9.7	1.9	-0.2	-0.5	-0.8	/	/
SMILES	DAX1 inh-1	hgDAF-12 ag	SMARCA2 activ	DAX1 inh-2	hcDAF-12 act	ssDAF-12 act	SMARCA2 conf	VP16 Luc act
CN(CC(=O)NCc1ccncc1)S(=O)(=O)c1ccc(F)cc1	0.6	-0.5	8.3*	0.4	1.0	-1.6	-1.8	-0.2
O=C(CSc1nnc(Cc2ccccc2)o1)NCCc1ccccc1	-0.2	-0.2	8.2*	1.1	-0.6	-1.5	5.8	-1.3
CCN(CC(=O)Nc1ccc(NC(C)=O)cc1)C(=O)c1ccc2c(c1)S(=O)(=O)N=C1CCCCCN12	0.5	0.6	2.0	0.4	1.0	-1.3	/	/
CC(C)OCCCNC(=O)CN1C(=O)COc2ccc(S(=O)(=O)N3CCCCCC3)cc21	1.5	1.4	-1.6	-0.3	1.7	-0.7	/	/
N#C/C(=N\Nc1ccccc1)C(=N)N1CCOCC1	2.0	3.2	-1.0	0.4	0.5	-1.2	/	/
COc1cc(/C=C(\C#N)C(N)=O)ccc1OS(=O)(=O)c1ccc(C)cc1	0.9	2.6	-0.9	-0.5	0.7	-1.2	/	/
CC1CCN(c2ccc(NC(=S)NC(=O)c3ccco3)cc2)CC1	1.6	5.0	3.3	-0.5	-0.6	-0.9	/	/
O=C(/C=C/c1ccco1)NC(=S)Nc1cccc(C(=O)O)c1	-1.0	2.2	8.4*	0.3	-0.1	-0.8	6.3	1.2
O=C(N/N=C/c1c[nH]c2ccccc12)c1ccncc1	1.7	2.7	6.1	0.0	4.9	-0.5	/	/
CCOc1ccc(/C(O)=C2/C(=O)C(=O)N(CCOCCO)C2c2ccccn2)cc1 (configuration not stated)	0.7	3.0	8.6*	-0.5	1.9	-1.2	-0.8	0.7
Cc1sc2nc(CN3CCCCC3)nc(Nc3ccc4c(c3)OCCO4)c2c1C	0.3	2.4	9.2*	0.8	-0.1	-1.0	10.6*	-1.1
NC(=O)c1cn(-c2ccccc2)nc1-c1cc2ccccc2oc1=O	-2.0	-0.1	-3.6	-0.4	-1.3	-2.1	/	/
Cc1nc2c(-c3ccc(F)cc3)cnn2c(N)c1-c1ccccc1	-1.4	-15.3	-7.2	-2.3	-7.3	-2.8	/	/
O=C(Nc1ccccc1Cl)c1ccccc1Cl	-0.5	1.5	5.9	-0.6	0.3	-1.1	/	/
COc1ccc(OC)c(CNc2ccc3c(c2)nc(C)n3C)c1	0.8	-0.7	-1.1	-0.1	-1.6	-1.7	/	/
